Consider 100 compounds from PubChem BioAssay AID504834 (National Center for Advancing Translational Sciences (NCATS), 2011).

Out of some 320,000 compounds screened, about 22,000 (6.9%) were called active. A call without a number means that no potency is given here. Another 27% or so got no clear call; they are omitted. Calls come from the whole dose curve; as a rule, active = well fitted inhibition curve with a large enough effect; inconclusive = small, poorly fitted or top-dose-only effect, or another doubt; inactive = no such curve, though single readings can be large or run the other way. The sample as a whole holds a higher share of actives than the screen did.
Potency is the fitted concentration of half-maximal effect.

The experiment can be described thus: Primary qHTS for delayed death inhibitors of the malarial parasite plastid, 96 hour incubation. As to conditions: P. falciparum luciferase reporter growth; series mostly up to 28.7 µM. Put shortly: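 P. falciparum expressing integrated firefly luciferase grown in erythrocytes (2% hematocrit, 0.05% parasitemia final) with compounds for 96 hours at 37 C, 5% CO2. Growth inhibition read as loss of luminescence after adding luciferase detection reagent.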
(In general: Quantitative high-throughput screening tests each substance at several concentrations.)
Turning to `Brc1ccccc1/C=N/Nc1nc2ccccc2o1`, the Potency result is “inactive”.

For the compound `O=C(N/C(=C/c1ccc(Cl)cc1)C(=O)N1CCCCC1)c1ccco1`, the Potency entry is “inactive”.

Take `COc1ccccc1N(CC(=O)Nc1ccccc1C(=O)N1CCCC1)S(C)(=O)=O`: the Potency is 9.28 µM (active).

Consider `CCN(CC(=O)Nc1cccc(S(N)(=O)=O)c1)Cc1nc2ccccc2c(=O)[nH]1`, for which the Potency entry is “inactive”.

Turning to `Cc1ccc(CN(C)Cc2cc(=O)oc3cc(C)c(Cl)cc23)cc1`, the Potency entry was “inactive”.

For `CCOc1ccc(-c2nc(N)ncc2-c2ccccc2OC)c(O)c1`, the Potency entry was “inactive”.

`O=C(C1CCN(C2CCN(Cc3ccc4cc(F)ccc4n3)CC2)CC1)N1CCCC1`: the Potency entry is “inactive”.

As to `COCCCNC(=O)C1CC(=O)N(CCc2ccc(F)cc2)C1` (stereo not given), the Potency entry was “inactive”.

Turning to `O=S(=O)(c1ccc(-c2ccno2)s1)N1CCCCC1`, the Potency entry is “inactive”.

For `Cc1nc(-c2ccc(F)cc2)c(CC(=O)N2CCN(S(=O)(=O)c3ccc(F)cc3)CC2)s1`, the Potency is 13.1 µM (active).

Regarding `Cc1ccc(-n2ccc(=O)c(C(=O)O)n2)cc1`, the Potency entry is “inactive”.

Take `COc1ccc2c(c1)N(C)/C(=C1/SC(=S)N(NC(C)=O)C1=O)S2`: the Potency entry is “inactive”.

In the case of `O=C(CCNC(=O)C1CCN(S(=O)(=O)c2ccccc2)CC1)NC1CC1`, the Potency entry is “inactive”.

As for `O=C(NCC(=O)N1CCC2(CC1)NCCc1[nH]cnc12)c1ccc(Br)cc1`, the Potency entry was “inactive”.

In the case of `Nc1nonc1-n1nnc(C(=O)N/N=C/C2CCCCC2)c1-c1ccccc1`, the Potency entry is “inactive”.

As for `Cc1onc(-c2c(Cl)cccc2Cl)c1C(=O)c1c[nH]c(C(=O)NC2CC2)c1`, the Potency result is “inactive”.

Consider `COC(=O)c1cc(NC(=O)c2cccnc2)ccc1N1CCOCC1`, for which the Potency result is “inactive”.

For the compound `Cc1ccccc1OCC(=O)NNC(=O)c1cc(S(=O)(=O)N(C)C)ccc1N1CCCC1`, the Potency entry was “inactive”.

Regarding `CCN(CC)CCCNC(=O)COc1ccc2oc3c(c2c1)CCCC3`, the Potency result is “inactive”.

Take `CC1CN(C(=O)COC(=O)c2cccc(NS(=O)(=O)c3ccccc3)c2)CC(C)O1` (stereo not given): the Potency entry was “inactive”.

For `O=C(NCCc1ccccn1)c1nc(Cn2cc([N+](=O)[O-])cn2)no1`, the Potency entry is “inactive”.

For `O=C(O)c1cc(S(=O)(=O)Nc2ccc3cn[nH]c3c2)ccc1Br`, the Potency result is “inactive”.

As to `CC(=O)c1sc(N)nc1C`, the Potency result is “inactive”.

With `O=C(CCC1CCCN(C(=O)Cc2ccc(F)cc2)C1)N1CCN(c2ccccn2)CC1` (stereo not given), the Potency result was “inactive”.

Turning to `CCOC(=O)c1c(C)[nH]c(C(=O)NCCN2CCOCC2)c1C`, the Potency result was “inactive”.

With `COc1ccc(C(=O)NC2CC2)cc1OC1CCN(Cc2ccc(SC)cc2)CC1`, the Potency result was “inactive”.

As to `COc1ccc(CNC(=O)C(C)n2nc(C)c3c(C)n(-c4ccccc4)nc3c2=O)c(OC)c1` (stereo not given), the Potency is 10.4 µM (active).

Turning to `COc1ccc([N+](=O)[O-])cc1N(CC(=O)Nc1ccccc1C(=O)N1CCOCC1)S(C)(=O)=O`, the Potency result is “inactive”.

As to `C/C(=N\NC(=O)c1cccnc1)c1ccc(-c2ccccc2)cc1`, the Potency entry is “inactive”.

On to `Cc1ccc(S(=O)(=O)NNC(=O)Nc2cccc3ccccc23)cc1`, for which the Potency was 1.85 µM (active).

For `CCOC(=O)N1CCN(C(=O)COc2ccc3oc4c(c3c2)CCCC4)CC1`, the Potency result was “inactive”.

Regarding `O=C(Nc1ccccc1-c1ccccc1)c1ccccc1[N+](=O)[O-]`, the Potency result was “inactive”.

As to `O=C(O)C1CC=CCC1C(=O)Nc1ccccc1C(=O)N1CCN(c2ccccc2)CC1` (stereo not given), the Potency result is “inactive”.

Consider `O=C(Nc1ccc2c(c1)OCO2)C1CC1(Cl)Cl` (stereo not given), for which the Potency entry was “inactive”.

Consider `CCO[C@H]1OC(C(=O)N2CCN(Cc3ccccc3)CC2)=C[C@@H](c2cn(C(C)=O)c3ccccc23)[C@@H]1CCCO`, for which the Potency is 9.28 µM (active).

In the case of `O=C(NC1CCCCC1)C1CCC(CNS(=O)(=O)c2ccccc2)CC1` (stereo not given), the Potency result is “inactive”.

For `O=C(NC1CCCC1)C1CC(=O)N(c2ccc(F)cc2)C1` (stereo not given), the Potency entry is “inactive”.

Consider `COc1cc(N=Cc2c(O)c3ccccc3oc2=O)c(OC)cc1Cl`, for which the Potency entry was “inactive”.

Consider `Cc1ccc(N(NC(=O)C(C)(C)O)C(=O)c2ccccc2)cc1C`, for which the Potency result was “inactive”.

As to `CS(=O)(=O)NCc1ccc(C(=O)NCc2ccccc2)cc1`, the Potency entry is “inactive”.

Take `CCOC(=O)c1sc(NC(=O)c2ccncc2)nc1C`: the Potency was 9.28 µM (active).

Regarding `Cc1ccccc1Nc1c([N+](=O)[O-])ccc2nonc12`, the Potency result is “inactive”.

On to `CCc1nc2sc3c(Cl)ncnc3c2c2c1CCCC2`, for which the Potency result was “inactive”.

On to `O=C(NCCNc1ccc([N+](=O)[O-])cc1Cl)c1ccccc1F`, for which the Potency entry was “inactive”.

For `Cc1ccsc1C(=O)NC1CCCCC1C` (stereo not given), the Potency result was “inactive”.

In the case of `O=C(Cn1c(-c2ccccn2)nc2ccccc21)NCCN1CCOCC1`, the Potency entry was “inactive”.

`COc1ccc(C(=O)Nc2ccc(C3(C#N)CCCC3)cc2)cc1OC`: the Potency result is “inactive”.

On to `Cc1ccc(S(=O)(=O)c2c[nH]c3ccc(C)cc3c2=O)cc1`, for which the Potency entry was “inactive”.

Turning to `Fc1ccccc1C(c1nnnn1Cc1ccc2c(c1)OCO2)N1CCN(Cc2ccccc2)CC1` (stereo not given), the Potency is 1.85 µM (active).

For `CCN1CCN(C(=O)Cn2nc(C)n3c(cc4c(OC)cccc43)c2=O)CC1`, the Potency entry is “inactive”.

Turning to `COCCN1C=C2C(=O)C(C)(OC(=O)C3CCCC3)C(=O)C=C2C=C1c1ccsc1` (stereo not given), the Potency entry is “inactive”.

Turning to `CC1=NN(c2cccc(Cl)c2)C(=O)C12CC(C)=C(C)CS2` (stereo not given), the Potency was 3.7 µM (active).

Regarding `CC(=O)c1c(C)[nH]c(C(=O)COC(=O)CCOc2ccc(C)cc2)c1C`, the Potency result was “inactive”.

As for `Cn1nc(-c2ccccc2)c(CO)c1Sc1ccccc1`, the Potency entry was “inactive”.

With `CCOC(=O)c1sc(NC(=O)c2sc(C)nc2C)nc1C`, the Potency entry was “inactive”.

Turning to `CC1(c2nnc(Cc3ccccc3)o2)CC(c2ccccc2F)=NO1` (stereo not given), the Potency result was “inactive”.

Turning to `COc1cc2c(cc1OC)CN(C(=O)c1ccc(S(=O)(=O)N3CCCCCC3)cc1)CC2`, the Potency is 0.465 µM (active).

For the compound `CCOC(=O)Cn1c(SC)nc2sc3c(c2c1=O)CC(C)(C)OC3`, the Potency result was “inactive”.

`Nc1cccc(S(=O)(=O)Nc2ccc(SC(F)F)cc2)c1`: the Potency entry is “inactive”.

Turning to `Cc1ccc(NC(=O)COc2ccc(/C=N\NC(=O)c3cccnc3)cc2)cc1C`, the Potency entry was “inactive”.

For the compound `Cc1oc2c(c1C(=O)N1CCOCC1)C(=O)c1ccccc1C2=O`, the Potency is 0.828 µM (active).

On to `CCCc1cc(=O)[nH]c2nnc(SCC(=O)Nc3nnc(SCC)s3)n12`, for which the Potency entry is “inactive”.

Consider `c1ccc(-c2ccc(OCCN3CCOCC3)cc2)cc1`, for which the Potency entry is “inactive”.

For `CCOC(=O)C1=C(CN2CCc3ccccc32)NC(=O)NC1c1cccc([N+](=O)[O-])c1` (stereo not given), the Potency is 8.28 µM (active).

Regarding `CN(CC#CCC(c1ccccc1)c1ccccc1)C(C)(C)C`, the Potency was 4.65 µM (active).

`O=C(CN1CCOCC1)Nc1cc(Cl)ccc1Cl`: the Potency result was “inactive”.

For the compound `CSc1ccccc1NC(=O)c1cc(C2CC2)on1`, the Potency is 7.38 µM (active).

For the compound `C=Cn1cc[n+](CC(=O)c2ccc(OC)c(OC)c2)c1`, the Potency entry was “inactive”.

Regarding `Cc1cc(C)c(S(=O)(=O)c2cc(F)ccc2C)c(=O)[nH]1`, the Potency result is “inactive”.

Regarding `CCOc1ccc(N/C=C/C(=O)c2cc(OC)c(OC)c(OC)c2)cc1`, the Potency result is “inactive”.

`CCOC(=O)C1=C(c2ccc(OC)cc2)C(=O)c2ccccc2C1=O`: the Potency entry is “inactive”.

Turning to `Cc1nc(Cl)cc(N/N=C/c2ccccc2)n1`, the Potency entry is “inactive”.

As to `O=S(=O)(NC1CCCCC1N1CCCCC1)c1ccc(Cl)cc1` (stereo not given), the Potency entry is “inactive”.

In the case of `CC(C)(C)c1cc(C(=O)N/N=C/c2ccc([N+](=O)[O-])s2)n[nH]1`, the Potency is 1.65 µM (active).

For `O=C(NN1C(=O)C2C3C=CC(O3)C2C1=O)c1ccccc1` (stereo not given), the Potency is 11.7 µM (active).

As to `COc1cccc(CN2CCNC(=O)C2CC(=O)N(C)CCc2ccccn2)c1` (stereo not given), the Potency entry was “inactive”.

For the compound `C/C(=N\NC(=O)c1ccc2ccccc2c1)c1cccnc1`, the Potency result was “inactive”.

Take `CCOc1cc(C)ccc1OCc1nnc(SCC(=O)Nc2cccc(C(=O)O)c2)n1-c1ccccc1`: the Potency result was “inactive”.

`O=C(CN1CCC(NC(=O)Nc2ccccc2)CC1)Nc1cccc([N+](=O)[O-])c1`: the Potency result is “inactive”.

For the compound `CC1CCCCC12NC(=O)N(CC(=O)OCC(=O)NCc1ccc(F)cc1)C2=O` (stereo not given), the Potency result was “inactive”.

On to `Cc1ccc(C)c(C(=O)COC(=O)Cn2[nH]c(=O)c3ccccc3c2=O)c1`, for which the Potency entry is “inactive”.

Take `O=C(NCc1ccccc1)c1ccc(CNc2c(N3CCCC3)c(=O)c2=O)cc1`: the Potency result is “inactive”.

Take `Cc1ccc(OCC(=O)N2CCN(C(=O)c3cccnc3)CC2)cc1`: the Potency entry was “inactive”.

Turning to `C=CCn1cc(Cl)cc(C(=O)Nc2ccccc2)c1=O`, the Potency entry is “inactive”.

For `O=S(=O)(NCCS(=O)(=O)N1CCN(c2ccccc2)CC1)c1ccc(F)cc1`, the Potency result is “inactive”.

`CC(=O)N1c2ccc(S(=O)(=O)N(C)CC(=O)N(C)Cc3ccccc3)cc2CC1C` (stereo not given): the Potency result is “inactive”.

`COc1ccc(-c2[nH]ncc2CN(C)Cc2c(C)n[nH]c2C)c(OC)c1`: the Potency entry was “inactive”.

As to `COCCNC(=O)c1ccc2nc(Cc3ccc(OC)c(OC)c3)oc2c1`, the Potency entry is “inactive”.

In the case of `COc1ccc(S(=O)(=O)N2CCC(C(=O)N3CCc4ccccc4C3)CC2)cc1OC`, the Potency was 8.28 µM (active).

Take `COc1ccc2ccccc2c1/C=N/NC(=O)c1cc(C)[nH]n1`: the Potency entry was “inactive”.

As for `O=C(C1CCN(S(=O)(=O)c2ccc(Br)s2)CC1)N1CCN(c2ccccc2)CC1`, the Potency result is “inactive”.

Turning to `Fc1ccc(CNc2nc3ccccc3n3nnnc23)cc1`, the Potency was 14.7 µM (active).

Take `CCCn1nc(C(=O)NNC(=O)CCOc2ccccc2OCC)c2ccccc2c1=O`: the Potency entry was “inactive”.

`CCc1nc2nc(C)c(NS(=O)(=O)c3ccc4c(c3)CCCC4)c(=O)n2[nH]1`: the Potency entry was “inactive”.

Turning to `COc1ccc(-c2cc(=O)oc3cc(OCC(=O)N(C)C4CCS(=O)(=O)C4)ccc23)cc1` (stereo not given), the Potency entry was “inactive”.

`CCOc1cc(CN2CCN(C(=O)CC(C)C)CC2)ccc1OC`: the Potency entry is “inactive”.

With `O=C(Nc1cccc(NC(=O)c2ccccc2[N+](=O)[O-])c1)c1ccccc1Cl`, the Potency result is “inactive”.

With `CC1(C)Cc2c(sc3nc4n(c(=N)c23)CCCCC4)CO1`, the Potency result was “inactive”.

With `Cc1nc2cc(NC(=O)Nc3cccc(F)c3)ccc2n1C`, the Potency result was “inactive”.

Regarding `CCOC(=O)C1CCN(C(=O)C2CCN(S(=O)(=O)N3CCCC3)CC2)CC1`, the Potency was 6.57 µM (active).
